This note sets out measurements from PubChem BioAssay (EPA / NIEHS).

As a reminder, the AC50 is the midpoint of the concentration-response curve, whichever way the signal moves.

Assay [1] addresses Myc proto-oncogene protein (Homo sapiens) (UniProt P01106). The assay can be described thus: ATG_Myc_CIS: Attagene CIS-FACTORIAL HepG2 Assay for human Myelocytomatosis (Myc) Proto-Oncogene Transcription Factor (AID 2282990). The conditions noted are these: HepG2, Attagene cis-reporter transcription factor activity; actives raise or lower the signal. Summed up: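 Read-out: fluorescent reporter mRNA fragments resolved by capillary electrophoresis after RT-PCR. Human HepG2 liver cells carried transfected cis-element reporter units and were dosed for 24 h. Gain or loss of signal fitted relative to DMSO baseline.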

The nature of assay [2]: ATG_NF_kB_CIS: Attagene CIS-FACTORIAL HepG2 Assay for human Nuclear Factor Kappa B (NF-kB) (AID 2282991). The conditions noted are these: HepG2 Attagene cis-factorial NF-kB reporter mRNA; actives raise or lower the signal. The procedure, abridged:
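Endogenous transcription factor activity in HepG2 was captured via cis-regulated reporter constructs; after 24 h dosing, reporter mRNA was reverse-transcribed, amplified, fluorescently labelled and sized by capillary electrophoresis, with activity fitted bidirectionally relative to DMSO.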

The nature of assay [3]: ATG_NRF2_ARE_CIS: Attagene CIS-FACTORIAL HepG2 Assay for human Nuclear Factor Erythroid 2 Related Factor 2 (NFR2) response to Antioxidant Response Elements (ARE) (AID 2282992).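 As to AC50: reporter mRNA level measured by RT-PCR and capillary electrophoresis fluorescence.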 The following applies: HepG2 Attagene ARE/NRF2 reporter, transcription factor activity; actives raise or lower the signal. The procedure, abridged: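 Fluorescence intensity of reporter-specific cDNA fragments, separated by capillary electrophoresis, reflects mRNA induction in transfected HepG2 cells at 24 h. Activity is fitted bidirectionally, DMSO serving as baseline.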

A short description of assay [4]: ATG_Oct_MLP_CIS: Attagene CIS-FACTORIAL HepG2 Assay for human Octamer-Binding Transcription Factor (Oct) (AID 2282993). The conditions noted are these: HepG2 Attagene cis-factorial Oct reporter, mRNA; actives raise or lower the signal. Summed up: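 Read-out: reporter mRNA via RT-PCR plus capillary electrophoresis of 6-FAM-labelled fragments. Transiently transfected HepG2, 24 h exposure, endogenous TF activity on cis elements. Gain or loss of signal fitted relative to DMSO.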

In assay [5] the target is Cellular tumor antigen p53 (Homo sapiens) (UniProt P04637). The experiment in a line: ATG_p53_CIS: Attagene CIS-FACTORIAL HepG2 Assay for human p53 Transcription Factor (AID 2282994). The conditions noted are these: HepG2 p53 cis-element reporter, Attagene mRNA; actives raise or lower the signal. The procedure, abridged:
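Transiently transfected HepG2 (multiple cis reporter transcription units); exposure 24 h; reporter RNA via RT-PCR, 6-FAM extension, 2 h HpaI digest at 37 C, CE detection; DMSO baseline.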

A short description of assay [6]: BSK_3C_TissueFactor: BioMAP Diversity Plus: 3C Assay for Tissue Factor Biomarker Activity (AID 2282997). The conditions noted are these: BioMAP 3C HUVEC, tissue factor biomarker readout; actives raise or lower the signal. The procedure, abridged:
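Cells used were primary human umbilical vein endothelial cells. They were dosed with chemical, and after 24 h Tissue Factor was quantified by ELISA. Curves were fitted bidirectionally with DMSO as baseline.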

Assay [7] is described as follows: BSK_3C_uPAR: BioMAP Diversity Plus: 3C Assay for Urokinase-type plasminogen activator receptor (uPAR) Biomarker Activity (AID 2282998). The following applies: BioMAP 3C HUVEC, uPAR biomarker ELISA; actives raise or lower the signal. Summed up: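 HUVEC primary cells; 24 h post-dose; uPAR by ELISA; gain or loss of signal fitted bidirectionally vs DMSO baseline.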
A general note: In an ELISA, binding on a coated surface is turned into a signal by an enzyme label.

A short description of assay [8]: BSK_3C_VCAM1: BioMAP Diversity Plus: 3C Assay for Vascular cell adhesion molecule 1 (VCAM1) Biomarker Activity (AID 2282999). The following applies: BioMAP 3C HUVEC, VCAM1 ELISA, cytokine-stimulated; actives raise or lower the signal. Summed up: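 HUVEC primary cells, 24 h compound exposure; VCAM-1 by ELISA; gain/loss of signal fitted bidirectionally vs DMSO baseline.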

Read-out in assay [9]: Intercellular Adhesion Molecule 1 (ICAM1), ICAM1 (gene 3383)
The assay can be described thus: BSK_3C_ICAM1: BioMAP Diversity Plus: 3C Assay for Intercellular Adhesion Molecule 1 (ICAM1) Biomarker Activity (AID 2283003). The following applies: primary human endothelial cells (HUVEC); actives raise or lower the signal. Summed up: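 Chemicals are dosed onto primary human umbilical vein endothelium (3C system). After 24 h, ICAM-1 is measured by ELISA, and responses are fitted bidirectionally relative to DMSO.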

The target in assay [10] is human Retinoic Acid Receptor beta (RARb), RARB (gene 5915) (UniProt P10826). The experiment in a line: ATG_RARb_TRANS: Attagene TRANS-FACTORIAL HepG2 Assay for human Retinoic Acid Receptor beta (AID 2283004; active = hit-call score of the fitted dose curve at least 0.9, where 1 is the maximum). The procedure, abridged:
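HepG2, transient MRTU transfection, NR–Gal4 chimera, 24 h treatment; RT-PCR plus CE fluorescence detection of reporter mRNA; gain of signal vs DMSO.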

Assay [11] is described as follows: BSK_3C_Proliferation: Cell Proliferation Assessment in the BioMAP Diversity Plus: 3C Assay (AID 2283006).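 As to AC50: potency may reflect either rise or fall in cell number versus DMSO.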 The following applies: primary human endothelial cells (HUVEC). Summed up: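 Cells (human umbilical vein endothelial, sub-confluent) receive test chemical; after 48 h they are fixed in 10% trichloroacetic acid, stained with 0.1% SRB and read at 560 nm. Activity is referenced to DMSO, fitting increases and decreases.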

For assay [12], the target named is Nuclear receptor subfamily 1 group I member 2 (Homo sapiens) (UniProt O75469). The experiment in a line: ATG_PXR_TRANS: Attagene TRANS-FACTORIAL HepG2 Assay for human Pregnane X Receptor (PXR) (AID 2283008; active = hit-call score of the fitted dose curve at least 0.9, where 1 is the maximum). The procedure, abridged: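 Transient HepG2 transfectants carrying multiplexed reporter transcription units; PXR activity read through a Gal4 chimera. 24 h exposure. RT-PCR/CE fluorescence; upward curve fit referenced to DMSO.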

Assay [13] addresses human Retinoic Acid Receptor gamma (RARg), RARG (gene 5916) (UniProt P13631). The experiment in a line: ATG_RARg_TRANS: Attagene TRANS-FACTORIAL HepG2 Assay for human Retinoic Acid Receptor gamma (RARg) (AID 2283009; active = hit-call score of the fitted dose curve at least 0.9, where 1 is the maximum). Summed up: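 TRANS format measured activity of exogenous NR-GAL4 fusion (RARg) in transfected HepG2 liver cells after 24 h dosing. Induced reporter RNA was detected by RT-PCR/capillary electrophoresis fluorescence, analysed in the positive direction against DMSO.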

Assay [14] addresses human RAR-related Orphan Receptor beta (RORb), RORB (gene 6096) (UniProt Q92753). The assay can be described thus: ATG_RORb_TRANS: Attagene TRANS-FACTORIAL HepG2 Assay for human RAR-related Orphan Receptor beta (RORb) (AID 2283010; active = hit-call score of the fitted dose curve at least 0.9, where 1 is the maximum). Summed up: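 Transfect HepG2 with multiple GAL4-UAS reporter transcription units; dose chemicals for 24 h; isolate RNA, reverse-transcribe and PCR-amplify reporter sequences; label, digest and resolve fragments by capillary electrophoresis; fit increases relative to DMSO.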

Assay [15] deals with Retinoic acid receptor alpha (Homo sapiens) (UniProt P10276). The assay can be described thus: ATG_RARa_TRANS: Attagene TRANS-FACTORIAL HepG2 Assay for human Retinoic Acid Receptor alpha (RARa) (AID 2283005; active = hit-call score of the fitted dose curve at least 0.9, where 1 is the maximum). The procedure, abridged: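 HepG2 transiently transfected with multiplex GAL4-UAS reporter units including a human RARa–GAL4 chimera; 24 h compound exposure. Reporter mRNA quantified by RT-PCR, 6-FAM labeling and capillary electrophoresis; gain of signal versus DMSO.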

For assay [16], the target named is Peroxisome proliferator-activated receptor gamma (Homo sapiens) (UniProt P37231). The assay can be described thus: ATG_PPARg_TRANS: Attagene TRANS-FACTORIAL HepG2 Assay for human Peroxisome Proliferator-activated Receptor-gamma (PPARg) (AID 2283007; active = hit-call score of the fitted dose curve at least 0.9, where 1 is the maximum). Summed up:
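A TRANS-format multiplexed reporter assay measures activity of an exogenous chimeric NR-Gal4 protein in HepG2 cells. After 24 h of chemical exposure, reporter transcripts are amplified, fluorescently labelled and sized by capillary electrophoresis, with gain of signal scored against DMSO.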

Assay [17] is described as follows: BSK_4H_Eotaxin3: BioMAP Diversity Plus: 4H Assay for Eotaxin 3 Biomarker Activity (AID 2283000).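 As to outcome: CCL26 protein level quantified by ELISA in parallel with SRB cytotoxicity check.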 The conditions noted are these: primary human endothelial cells (HUVEC); actives raise or lower the signal. The procedure, abridged:
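Endothelial primary cells (human umbilical vein) exposed to compound for 24 h. ELISA detection of Eotaxin-3.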

In assay [18] the target is human RAR-related Orphan Receptor gamma (RORg), RORC (gene 6097) (UniProt P51449). The assay can be described thus: ATG_RORg_TRANS: Attagene TRANS-FACTORIAL HepG2 Assay for human RAR-related Orphan Receptor gamma (RORg) (AID 2283011; active = hit-call score of the fitted dose curve at least 0.9, where 1 is the maximum). The procedure, abridged:
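Activity is scored as increase in GAL4-UAS reporter mRNA over DMSO, detected by fluorescent RT-PCR and capillary electrophoresis in HepG2 cells transiently expressing a RORg-Gal4 chimera, 24 h after dosing.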

Assay [19] deals with human Peroxisome Proliferator-activated Receptor delta (PPARd), PPARD (gene 5467) (UniProt Q03181). The experiment in a line: ATG_PPARd_TRANS: Attagene TRANS-FACTORIAL HepG2 Assay for human Peroxisome Proliferator-activated Receptor delta (PPARd) (AID 2283002; active = hit-call score of the fitted dose curve at least 0.9, where 1 is the maximum). The procedure, abridged:
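Read-out: reporter mRNA induction, quantified by fluorescent RT-PCR products resolved by capillary electrophoresis. Human HepG2 liver cells carried transiently transfected Gal4-UAS reporter constructs with chimeric NR-Gal4 fusions. Cells were dosed for 24 h; DMSO served as baseline.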

Records with an inconclusive call do not appear. Calls of active or inactive are those of the source. The calls were made as follows, unless noted: active = hit-call score of the fitted dose curve at least 0.9, where 1 is the maximum; inactive = score below 0.9.

Chain of human Retinoic Acid Receptor beta (RARb), RARB (gene 5915) (P10826 whole entry, looked up, the tested form may be a part): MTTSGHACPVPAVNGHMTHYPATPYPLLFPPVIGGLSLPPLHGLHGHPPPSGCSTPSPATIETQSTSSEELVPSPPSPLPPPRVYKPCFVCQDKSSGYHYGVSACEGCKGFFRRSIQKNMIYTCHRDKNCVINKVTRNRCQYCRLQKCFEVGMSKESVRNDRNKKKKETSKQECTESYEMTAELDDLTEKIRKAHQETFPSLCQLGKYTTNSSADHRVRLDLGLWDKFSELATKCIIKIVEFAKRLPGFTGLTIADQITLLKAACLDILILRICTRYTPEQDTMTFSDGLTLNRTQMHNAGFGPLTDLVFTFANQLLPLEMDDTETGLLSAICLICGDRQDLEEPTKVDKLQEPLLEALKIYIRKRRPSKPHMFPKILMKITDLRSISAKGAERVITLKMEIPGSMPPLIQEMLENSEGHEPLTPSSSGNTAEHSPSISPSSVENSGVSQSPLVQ
Chain of human RAR-related Orphan Receptor gamma (RORg), RORC (gene 6097) (P51449 whole entry, looked up, the tested form may be a part): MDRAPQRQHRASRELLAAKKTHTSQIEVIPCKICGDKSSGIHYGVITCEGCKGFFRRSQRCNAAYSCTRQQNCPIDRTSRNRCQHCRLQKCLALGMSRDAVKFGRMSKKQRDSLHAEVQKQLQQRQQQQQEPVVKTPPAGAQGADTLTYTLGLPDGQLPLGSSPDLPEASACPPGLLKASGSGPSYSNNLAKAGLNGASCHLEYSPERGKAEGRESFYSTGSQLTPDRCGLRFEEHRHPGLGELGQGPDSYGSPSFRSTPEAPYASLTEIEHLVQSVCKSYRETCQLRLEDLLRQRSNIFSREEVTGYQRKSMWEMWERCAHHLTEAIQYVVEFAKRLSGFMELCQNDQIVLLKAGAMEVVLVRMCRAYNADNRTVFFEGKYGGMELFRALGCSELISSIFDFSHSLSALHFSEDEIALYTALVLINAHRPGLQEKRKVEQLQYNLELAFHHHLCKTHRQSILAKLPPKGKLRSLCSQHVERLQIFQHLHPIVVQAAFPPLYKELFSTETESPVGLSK
Chain of Myc proto-oncogene protein (Homo sapiens) (P01106 whole entry, looked up, the tested form may be a part): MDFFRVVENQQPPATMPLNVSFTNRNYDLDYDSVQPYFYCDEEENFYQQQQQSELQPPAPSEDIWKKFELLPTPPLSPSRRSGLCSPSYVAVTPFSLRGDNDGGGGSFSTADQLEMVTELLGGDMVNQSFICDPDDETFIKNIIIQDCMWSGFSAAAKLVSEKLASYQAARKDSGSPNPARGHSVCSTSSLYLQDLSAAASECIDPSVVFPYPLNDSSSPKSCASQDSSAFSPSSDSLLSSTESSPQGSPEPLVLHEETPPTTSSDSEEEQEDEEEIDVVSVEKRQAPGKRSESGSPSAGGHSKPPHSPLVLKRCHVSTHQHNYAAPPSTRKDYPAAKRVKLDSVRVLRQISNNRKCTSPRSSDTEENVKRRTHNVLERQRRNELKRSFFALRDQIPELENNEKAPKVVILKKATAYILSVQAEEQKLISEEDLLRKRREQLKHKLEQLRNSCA
Chain of Cellular tumor antigen p53 (Homo sapiens) (P04637 whole entry, looked up): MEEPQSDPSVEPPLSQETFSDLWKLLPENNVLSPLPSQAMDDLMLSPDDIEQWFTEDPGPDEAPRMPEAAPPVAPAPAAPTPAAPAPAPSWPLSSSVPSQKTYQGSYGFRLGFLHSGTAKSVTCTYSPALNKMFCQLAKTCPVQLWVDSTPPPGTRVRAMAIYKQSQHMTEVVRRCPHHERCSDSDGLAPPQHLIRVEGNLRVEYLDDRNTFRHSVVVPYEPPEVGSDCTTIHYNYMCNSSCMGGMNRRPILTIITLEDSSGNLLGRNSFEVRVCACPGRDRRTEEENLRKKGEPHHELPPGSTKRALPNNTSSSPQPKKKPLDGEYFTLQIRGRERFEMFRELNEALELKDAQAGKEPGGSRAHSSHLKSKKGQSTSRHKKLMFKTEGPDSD
Chain of human Retinoic Acid Receptor gamma (RARg), RARG (gene 5916) (P13631 whole entry, looked up, the tested form may be a part): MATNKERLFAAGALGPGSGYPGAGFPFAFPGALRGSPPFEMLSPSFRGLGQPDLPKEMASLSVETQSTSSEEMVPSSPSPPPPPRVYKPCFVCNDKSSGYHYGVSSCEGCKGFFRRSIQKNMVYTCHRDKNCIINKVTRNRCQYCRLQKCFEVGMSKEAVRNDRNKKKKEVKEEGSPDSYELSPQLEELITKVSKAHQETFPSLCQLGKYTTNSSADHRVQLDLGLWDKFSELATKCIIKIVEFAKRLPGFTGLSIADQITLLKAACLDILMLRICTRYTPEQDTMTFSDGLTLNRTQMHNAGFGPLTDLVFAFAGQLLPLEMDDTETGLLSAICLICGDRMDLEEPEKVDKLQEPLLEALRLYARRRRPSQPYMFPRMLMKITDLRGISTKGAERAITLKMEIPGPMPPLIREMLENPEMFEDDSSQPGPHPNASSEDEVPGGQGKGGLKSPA
Chain of Nuclear receptor subfamily 1 group I member 2 (Homo sapiens) (O75469 whole entry, looked up, the tested form may be a part): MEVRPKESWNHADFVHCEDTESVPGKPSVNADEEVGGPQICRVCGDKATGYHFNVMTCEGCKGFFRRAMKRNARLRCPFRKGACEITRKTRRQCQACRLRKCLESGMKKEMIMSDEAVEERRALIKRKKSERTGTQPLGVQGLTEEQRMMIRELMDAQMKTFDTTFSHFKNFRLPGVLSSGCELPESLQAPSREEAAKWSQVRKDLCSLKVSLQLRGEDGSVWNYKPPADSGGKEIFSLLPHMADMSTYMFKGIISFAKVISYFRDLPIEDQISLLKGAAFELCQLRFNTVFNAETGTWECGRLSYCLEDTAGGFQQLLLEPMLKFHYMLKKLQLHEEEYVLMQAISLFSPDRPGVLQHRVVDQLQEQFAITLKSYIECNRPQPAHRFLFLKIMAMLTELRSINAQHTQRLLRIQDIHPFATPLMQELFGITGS
Chain of Retinoic acid receptor alpha (Homo sapiens) (P10276 whole entry, looked up, the tested form may be a part): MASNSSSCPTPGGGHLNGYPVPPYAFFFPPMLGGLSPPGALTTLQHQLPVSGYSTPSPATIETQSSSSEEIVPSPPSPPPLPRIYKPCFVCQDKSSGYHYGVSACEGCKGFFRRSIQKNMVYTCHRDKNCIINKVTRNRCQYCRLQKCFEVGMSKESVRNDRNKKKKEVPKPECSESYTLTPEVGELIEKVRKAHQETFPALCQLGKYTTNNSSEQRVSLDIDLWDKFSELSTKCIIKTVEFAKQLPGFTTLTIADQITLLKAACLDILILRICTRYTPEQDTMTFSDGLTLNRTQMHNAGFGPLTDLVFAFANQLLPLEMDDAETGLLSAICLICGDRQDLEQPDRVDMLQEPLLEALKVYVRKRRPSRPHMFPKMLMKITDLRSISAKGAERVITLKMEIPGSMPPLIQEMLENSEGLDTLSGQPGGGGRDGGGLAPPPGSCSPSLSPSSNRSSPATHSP
Chain of human RAR-related Orphan Receptor beta (RORb), RORB (gene 6096) (Q92753 whole entry, looked up, the tested form may be a part): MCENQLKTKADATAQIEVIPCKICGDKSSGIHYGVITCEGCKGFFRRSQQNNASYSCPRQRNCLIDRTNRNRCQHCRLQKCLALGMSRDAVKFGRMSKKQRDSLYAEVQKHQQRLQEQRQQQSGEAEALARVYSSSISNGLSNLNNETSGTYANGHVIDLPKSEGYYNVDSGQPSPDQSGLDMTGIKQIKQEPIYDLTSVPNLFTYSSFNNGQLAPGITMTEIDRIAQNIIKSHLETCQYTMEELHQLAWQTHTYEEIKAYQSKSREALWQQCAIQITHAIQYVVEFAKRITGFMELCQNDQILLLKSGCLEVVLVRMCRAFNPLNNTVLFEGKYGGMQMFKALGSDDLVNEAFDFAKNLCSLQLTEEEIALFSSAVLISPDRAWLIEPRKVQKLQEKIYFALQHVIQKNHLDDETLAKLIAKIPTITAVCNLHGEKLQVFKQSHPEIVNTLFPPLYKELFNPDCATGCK
Chain of Peroxisome proliferator-activated receptor gamma (Homo sapiens) (P37231 whole entry, looked up, the tested form may be a part): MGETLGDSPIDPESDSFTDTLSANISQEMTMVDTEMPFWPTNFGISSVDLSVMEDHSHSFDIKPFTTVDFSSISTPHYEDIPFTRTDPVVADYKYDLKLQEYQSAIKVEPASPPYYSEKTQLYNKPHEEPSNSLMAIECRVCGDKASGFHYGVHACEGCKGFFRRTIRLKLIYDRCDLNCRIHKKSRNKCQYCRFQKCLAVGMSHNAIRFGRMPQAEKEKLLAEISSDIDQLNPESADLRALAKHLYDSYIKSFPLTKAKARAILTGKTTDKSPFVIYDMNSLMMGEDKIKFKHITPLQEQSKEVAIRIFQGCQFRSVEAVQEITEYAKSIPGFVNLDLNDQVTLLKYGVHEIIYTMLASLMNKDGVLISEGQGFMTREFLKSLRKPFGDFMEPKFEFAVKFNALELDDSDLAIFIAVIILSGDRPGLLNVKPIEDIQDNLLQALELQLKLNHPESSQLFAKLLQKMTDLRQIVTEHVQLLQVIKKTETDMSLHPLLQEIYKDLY
Chain of human Peroxisome Proliferator-activated Receptor delta (PPARd), PPARD (gene 5467) (Q03181 whole entry, looked up, the tested form may be a part): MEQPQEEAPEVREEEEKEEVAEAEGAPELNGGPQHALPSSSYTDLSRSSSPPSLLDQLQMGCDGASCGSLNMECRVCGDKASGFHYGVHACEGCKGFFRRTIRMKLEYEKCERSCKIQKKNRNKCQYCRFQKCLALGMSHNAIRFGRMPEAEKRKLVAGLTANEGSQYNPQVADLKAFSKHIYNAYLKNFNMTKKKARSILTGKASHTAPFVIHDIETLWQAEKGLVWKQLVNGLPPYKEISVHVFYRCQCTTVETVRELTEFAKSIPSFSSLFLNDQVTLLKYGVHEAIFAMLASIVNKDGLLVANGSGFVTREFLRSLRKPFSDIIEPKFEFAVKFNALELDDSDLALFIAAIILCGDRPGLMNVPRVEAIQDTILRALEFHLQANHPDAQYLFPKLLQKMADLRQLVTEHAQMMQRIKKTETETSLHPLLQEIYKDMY

In the case of `O=C(O)CCN(C1(C(=O)NO)CCCC1)S(=O)(=O)c1ccc(Oc2ccc(F)cc2)cc1`, the compound was classed as inactive in assay [1], in [2], in [3], in [4], in assay [5] and in assay [6]. Also, the result in assay [7], in [8], in assay [9], in assay [10], in assay [11] and in assay [12] was inactive. Moreover, the compound was classed as inactive in assay [13] and in [14].

On to `COCCOCCOCCOC`, for which the compound was classed as inactive in [1], in assay [2], in assay [3], in assay [4], in assay [5] and in assay [6]. Besides, the result in assay [7], in [10], in assay [15], in assay [11], in assay [12] and in assay [13] was inactive.

As for `CC(C)=CCCC(C)CCO` (stereo not given), the compound was classed as inactive in assay [1], in assay [2], in assay [4], in assay [5], in [6] and in assay [7]. In addition, the result in [8], in assay [9], in [10], in assay [11], in assay [12] and in assay [14] was inactive. The results for the half-maximal activity concentration (AC50) in [3] and in [16] were 134 µM (active) and 42.6 µM (active), respectively.

On to `C=CC(=C)CCC=C(C)C`, for which the compound was classed as inactive in assay [1], in assay [2], in assay [3], in [4], in assay [5] and in assay [6]. Further, the result in assay [7], in assay [17], in assay [11], in assay [12] and in assay [18] was inactive. Also, the AC50 in assay [16] was 100 µM (active).

In the case of `CC(C)CCO`, the call in assay [1], in [2], in assay [3], in assay [4], in [5] and in assay [6] was inactive. In addition, the outcome in assay [7], in assay [17], in [10], in [15], in assay [11] and in [12] was inactive. For the same compound, the result in assay [13] and in assay [18] was inactive.

Take `O=C(O)c1cccc(Oc2ccccc2)c1`: the compound was called inactive in [1], in assay [2], in assay [3], in assay [4], in assay [5] and in assay [6]. Besides, the outcome in assay [7], in assay [9], in assay [10], in [11] and in assay [18] was inactive.

For the compound `CC(C)c1cccc(C(C)C)c1N1C(=O)c2ccc(O)cc2C1=O`, the concentration at half-maximal activity (AC50) in [1] is 164 µM (active); in [3], 25.2 µM (active); in assay [4], 76.2 µM (active); in assay [5] it was 166 µM (active); in assay [7], 19 µM (active); in assay [17], 30.8 µM (active). Moreover, the AC50 in assay [11] was 3.32 µM (active); in [12], 0.242 µM (active). The result in [2], in assay [6], in [19], in assay [9], in [15] and in assay [13] was inactive.

For the compound `CCNc1ccccc1`, the result in assay [1], in [2], in [3], in [4], in assay [5] and in assay [6] was inactive. For the same compound, the outcome in assay [7], in [19], in assay [10], in assay [15], in assay [11] and in assay [12] was inactive. Besides, the result in assay [13] and in [18] was inactive.
